Results published in PubChem BioAssay (NCI).
About 83,000 compounds went through this panel and 20% of them were active in at least one assay; those are over-represented in the sample as a whole.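 Assay: single dose, 48 h. Readout: percent growth (0 = no net growth; negative = cell death). Active: <10.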 Values without a mark were called inactive. Activity calls are given as the source filed them.

What was measured:
Assay in all cases: NCI-60 one-dose screen, 48 h (100 = growth as untreated, 0 = no growth, -100 = all killed)
Conditions in all cases: 10 µM unless noted
RPMI-8226 leukemia = test system: RPMI-8226 leukemia
OVCAR-8 ovarian = test system: OVCAR-8 ovarian
OVCAR-5 ovarian = test system: OVCAR-5 ovarian
OVCAR-4 ovarian = test system: OVCAR-4 ovarian
SK-OV-3 ovarian = test system: SK-OV-3 ovarian
IGROV1 ovarian = test system: IGROV1 ovarian
OVCAR-3 ovarian = test system: OVCAR-3 ovarian
NCI/ADR-RES ovarian = test system: NCI/ADR-RES ovarian
HS 578T breast = test system: HS 578T breast

Structure (SMILES) | growth (RPMI-8226 leukemia) | growth (OVCAR-8 ovarian) | growth (OVCAR-5 ovarian) | growth (OVCAR-4 ovarian) | growth (SK-OV-3 ovarian) | growth (IGROV1 ovarian) | growth (OVCAR-3 ovarian) | growth (NCI/ADR-RES ovarian) | growth (HS 578T breast)
CN1CCN(CC(=O)N(C)c2ccc(N=C(c3ccccc3)c3c(O)[nH]c4ccc(C#N)cc34)cc2)CC1 | 57.6% | 39.1% | 80.1% | 48% | -7.83% (active) | 31% | 52.2% | 106% | –
COc1ccc(C2=NN(C(=O)COc3ccc(Cl)cc3)C(O)(c3cc(F)c(Cl)cc3Cl)C2)cc1OC (stereo not given) | -74.8% (active) | 5.4% (active) | 82.8% | 21.8% | 93.6% | -50.6% (active) | – | 19.9% | 22%
CCn1c(SCC(=O)c2ccc(Br)cc2)nnc1-c1cc2c([nH]c3ccccc32)c(-c2cccc(O)c2)n1 | 69.4% | 77.5% | 95.1% | 71.4% | 86.7% | 88.5% | 80.4% | 81.1% | –
CCc1c2cc(Cl)ccc2n2cc(Cc3ccccc3)[nH]c(=O)c12 | 110% | 99.1% | 93.9% | 102% | 103% | 90.5% | 99.2% | 100% | 87.4%
COC(=O)c1oc2c(C(C)=O)c(OCCN3CCCCC3)ccc2c1C | 97.6% | 107% | 107% | 161% | 107% | -8.51% (active) | – | 95.5% | 107%
CC[C@H]1[C@@H]2C=C[C@@H]3[C@H]4C/C=C\C(=O)NCCC[C@@H]5NC(=O)/C(=C(O)/C=C/[C@@H]4C[C@@H]3[C@H]2C[C@H]1C)C5=O | 6.24% (active) | -54.8% (active) | 41.6% | -31.5% (active) | 1.98% (active) | -66.5% (active) | -94.7% (active) | -57.2% (active) | -2.24% (active)
OC(COc1ccccc1Cl)CN1CCN(c2ccc(Cl)cc2)CC1 (stereo not given) | 86.6% | 104% | 81.9% | 91.7% | 114% | 96% | 106% | 115% | –
Nc1nc(Nc2ccc(OCc3cccc(F)c3)cc2)c2c(n1)[nH]c1ccc(O)cc12 | -37.5% (active) | -61.7% (active) | 0.474% (active) | -62.2% (active) | -1.21% (active) | -21.8% (active) | -86.4% (active) | 32.3% | -21.9% (active)
O=c1[nH]ccc2nc(N3CCC(O)CC3)nc(Nc3cccc(C(F)(F)F)c3)c12 | 62.6% | 45.3% | 137% | 91.4% | 32.3% | 71.2% | 68.5% | 32.9% | 80.2%
CCCOC(=O)c1ccc([N+](=O)[O-])o1 | 97.5% | 109% | 99.5% | 95.1% | 113% | 102% | 123% | 104% | –
O=C(Nc1ccc(-n2ccc3c(NC(=O)c4ccccc4)ncnc32)cc1)c1ccc(Cl)c(C(F)(F)F)c1 | 6.7% (active) | 3.65% (active) | 52% | 17.1% | 65.6% | 15.3% | -3.5% (active) | 29.9% | –
Cc1ccc(NC(=O)CN2CCOCC2)cc1Cl | 93.3% | 92% | 99.9% | 94.7% | 90.1% | 107% | 104% | 103% | 98.7%
CC1(C)Cc2c(Br)c(Br)c(Br)c(OCC(O)CN3CCN(c4ccccn4)CC3)c2O1 (stereo not given) | 52.1% | 88.6% | 102% | 112% | 102% | -11.7% (active) | – | 75.3% | 89.2%
CCN(CC)c1ccc(C2CC(c3cc(OC)c(OC)c(OC)c3)=NN2)cc1 (stereo not given) | -13.1% (active) | 6.48% (active) | 40.6% | 37.2% | 5.94% (active) | 17.7% | – | -37% (active) | -13.3% (active)
CCCCOc1c(N)cc(Cl)cc1C(=O)OCCN(CC)CC | 100% | 90.8% | 113% | 118% | 94.5% | 107% | 108% | 107% | 99.7%
COc1ccc(-c2nnc(SCC(=O)Nc3ccc(C(=O)/C=C/c4ccccc4)cc3)o2)cc1OC | 70.5% | 98.8% | 106% | 101% | 109% | 103% | 105% | 93.5% | 110%
CCNc1ncnc2n[nH]nc12 | 95.5% | 99.6% | 103% | 94.7% | 101% | 111% | 106% | 108% | 103%
COc1ccc(C2=NN(C(=O)COc3ccc(Cl)cc3)C(O)(c3cc(F)c(Cl)cc3Cl)C2)cc1 (stereo not given) | 80.9% | 91% | 96.6% | 98.8% | 94.6% | 60.4% | – | 99% | 102%
COc1ccc(C2CC(c3cc(Cl)c(C)cc3OC)=NN2c2ccc(S(N)(=O)=O)cc2)cc1OC (stereo not given) | 91% | 73.8% | 70.6% | 87.8% | 116% | 79.1% | 103% | 77.2% | 101%
Cc1cn(C2CC(F)C(CO)O2)c(=O)[nH]c1=O (stereo not given) | 82.5% | 90.4% | 94.4% | 93.1% | 93.1% | – | – | 86.5% | 133%
CCCCCCCCCCCCCCCCCCNCc1ccc(Cl)cc1 | -53.9% (active) | – | -59.5% (active) | -69.1% (active) | -33.1% (active) | -64.6% (active) | -87.9% (active) | -64.6% (active) | -48.7% (active)
CCn1cc(/C=C2\Oc3cc(OCC#N)ccc3C2=O)c2cc(OC)ccc21 | 15.1% | 21% | – | 85.6% | 43.3% | 43.3% | -6.84% (active) | 11.2% | –
NC(CSC(c1ccccc1)(c1ccccc1)c1ccc(F)cc1)C(=O)O (stereo not given) | -25.9% (active) | 11.1% | 34.9% | 48.8% | 34.3% | – | -39.5% (active) | 37.5% | 16.9%
COc1ccc(-c2nnc(SCC(=O)Nc3ccc(C(=O)/C=C/c4ccc(OC)c(OC)c4)cc3)o2)cc1 | 60.1% | 88.1% | – | 86.9% | 84.6% | 85.9% | 100% | 90.1% | 93.4%
CC(=O)c1ccc2c(c1)C1C=CCC1[C@H](c1cc3c(cc1Br)OCO3)N2 (stereo not given in full) | 9.1% (active) | 16.8% | 34.7% | 56.1% | 34.2% | – | 8.44% (active) | 10.8% | 7.06% (active)
CC(C)(C)C(=O)/C=c1/[nH]c(=O)/c(=C/c2ccccc2O)s1 | 60% | – | 86.9% | 67.3% | 81.4% | 50.1% | 20.2% | 47.1% | 71.7%
CC1=C[S+](c2ccccc2)c2cccc3cc4ccccc4c1c23 (stereo not given) | -32.5% (active) | -9.27% (active) | -32.7% (active) | 17.4% | 0.639% (active) | – | – | 27% | 69.5%
COc1ccc2c(c1)C(=O)/C(=C/c1cccc(OCC(=O)c3ccccc3)c1)O2 | -49.6% (active) | -29.9% (active) | 37.8% | -55.1% (active) | 121% | – | -84.4% (active) | 65.1% | 52%
